Among the data in PubChem BioAssay AID525 (The Scripps Research Institute Molecular Screening Center, 2006) are inhibition values, retold here.

About 360 (0.55%) of roughly 65,000 compounds were called active.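 The calls were made as follows: active = inhibition above the mean inhibition of all tested compounds plus 3 SD (cut at about 48% in these data); inactive = the rest.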 The list comes from a sample in which actives are over-represented; it also holds similar structures and randomly drawn compounds.

For the assay, the target named is Steroidogenic factor 1 (Homo sapiens) (UniProt Q13285). Put plainly: inhibitors of human SF-1, primary screen, cell-based, CHO-K1, Gal4-SF-1 LBD, luciferase luminescence (AID 525).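 Also: 0% = SF-1 transfected cells with DMSO and 100% = mock-transfected cells lacking SF-1.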 As to conditions: CHO-K1 Gal4-SF-1 LBD luciferase reporter; at 10 µM; active compounds read high. Background: In a reporter assay the amount or activity of a reporter protein is the signal.
Chain of Steroidogenic factor 1 (Homo sapiens) (Q13285 whole entry, looked up, the tested form may be a part): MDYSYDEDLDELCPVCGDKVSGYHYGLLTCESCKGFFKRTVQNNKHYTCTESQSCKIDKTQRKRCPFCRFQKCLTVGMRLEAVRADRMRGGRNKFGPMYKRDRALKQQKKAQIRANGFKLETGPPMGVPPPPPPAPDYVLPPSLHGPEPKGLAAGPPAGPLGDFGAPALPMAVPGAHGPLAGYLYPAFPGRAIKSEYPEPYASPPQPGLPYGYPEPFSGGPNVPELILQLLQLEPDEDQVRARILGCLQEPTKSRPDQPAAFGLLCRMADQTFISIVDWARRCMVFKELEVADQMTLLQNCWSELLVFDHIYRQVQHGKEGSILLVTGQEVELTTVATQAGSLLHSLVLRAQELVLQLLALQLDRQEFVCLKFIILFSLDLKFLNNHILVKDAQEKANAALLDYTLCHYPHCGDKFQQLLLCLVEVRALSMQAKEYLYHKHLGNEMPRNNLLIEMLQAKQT
The term inhibition denotes the drop in the measured response relative to a control, in per cent. In the case of `Cc1cc(NC(=O)CCC(=O)N(c2ccccc2)C(C(=O)NC2CCCC2)c2ccncc2)no1` (stereo not given), the inhibition is -9.4% (inactive).
For the molecule `COc1ccc(N2C(=O)CCC(C(=O)Nc3ccccn3)C2c2ccc(OC)c(OC)c2)cc1` (stereo not given), the inhibition was -11% (inactive).
Take `C/C(=N\O)C1(C)N(O)C(C)(C)C(c2ccc(Br)cc2)=[N+]1[O-]` (stereo not given): the inhibition was 8.5% (inactive).
`CC(C)(C)NC(=O)C(c1ccco1)N(Cc1ccc2c(c1)OCO2)C(=O)Cn1nnc2ccccc21` (stereo not given): the inhibition was -8.6% (inactive).
Take `COc1ccc(N2C(=O)C3CCCN3C2c2cc(OC)c(OC)cc2OC)cc1` (stereo not given): the inhibition is 2.8% (inactive).
`COCc1cc(C)nc(SCC(=O)Nc2cccc(C)c2)c1C#N`: the inhibition is 2.8% (inactive).
In the case of `CCOC(=O)N1CCN(CC(=O)Nc2cc(C)nn2-c2nc3ccccc3s2)CC1`, the inhibition was -0.5% (inactive).
As for `CCOC(=O)c1ccc(-c2ccc(C(=O)Nc3cccnc3)o2)cc1`, the inhibition is -51.3% (inactive).
For the molecule `Cc1csc(NC(=O)C2CCCN2C(=O)OCC(C)C)n1` (stereo not given), the inhibition was 5.9% (inactive).
For `Cc1ccc(N2C(=O)c3ccccc3C2(O)c2ncc[nH]2)cc1` (stereo not given), the inhibition was -6.1% (inactive).
To `COC(=O)c1cc(C(=O)CSc2nc(C)cc(C)n2)ccc1O` belongs 11.2% (inactive).
Consider `O=C(CCS(=O)(=O)c1ccccc1)Nc1nc2c(s1)CCCC2`, for which the inhibition was -3.7% (inactive).
Regarding `O=C(CSc1nnc(-c2c[nH]c3ccccc23)n1-c1ccc(F)cc1)NCc1ccco1`, the inhibition was -15.6% (inactive).
For the molecule `COc1cccc2sc(Nc3nc(C)c(C(C)=O)s3)nc12`, the inhibition is -109% (inactive).
In the case of `c1ccc(CSc2nnc(-c3ccco3)n2Cc2ccccc2)cc1`, the inhibition is -76% (inactive).
To `COc1ccc(CCNC(=O)CSc2nc(C)nc3c2oc2ccccc23)cc1OC` belongs -27.3% (inactive); to `COc1ccc(OCc2ccc(-c3nc4ccccc4c(=O)n3N)o2)cc1`, -59% (inactive); to `CCC(=O)N1CCN=C1SCc1ccc(F)cc1`, -14.3% (inactive).
The value for `CC1CN(c2cc(=O)n(Cc3ccc(F)cc3)c(=O)[nH]2)CC(C)O1` (stereo not given) was -7.1% (inactive); that for `CC(C)CNC(=O)c1cc(-c2ccc(Br)cc2)on1` was -52.5% (inactive); that for `CCCCOC(=O)c1[nH]c(C)c(C(=O)OC)c1C` was -77.7% (inactive).
The value for `Clc1ccc(Cc2nnc(-c3cccs3)o2)cc1` was -59.5% (inactive).
For the molecule `CCOC(=O)C1=C(C)N=c2s/c(=C\C(=O)OC)c(=O)n2C1c1ccc(OC)cc1` (stereo not given), the inhibition was -6.9% (inactive).
On to `COc1ccc(OCCCC(=O)Nc2nnc(C3CCCO3)s2)cc1` (stereo not given), for which the inhibition is -1.2% (inactive).
Take `CC[C@]1(O)C[C@@H]2CN(CCc3c([nH]c4ccccc34)[C@@](C(=O)OC)(c3cc4c(cc3OC)N(C)[C@H]3[C@@](O)(C(=O)OC)[C@H](OC(C)=O)[C@]5(CC)C=CCN6CC[C@]43[C@@H]65)C2)C1`: the inhibition was 73.1% (active).
Regarding `O=C(Nc1ccc(NC(=O)c2cccs2)cn1)c1ccco1`, the inhibition was -73.3% (inactive).
To `O=C(Cn1cc2c(n1)CCCCC2)NCCN1CCOCC1` belongs 8.1% (inactive); to `COC(=O)c1ccccc1NC(=O)C1CCN(S(=O)(=O)c2cc(OC)ccc2OC)CC1`, 4.4% (inactive).
Take `CC(C)(C)n1nc2c(c1NC(=O)c1ccc(S(=O)(=O)N3CCCC3)cc1)CS(=O)C2` (stereo not given): the inhibition was 6.6% (inactive).
Consider `CCOC(=O)[C@H]1CCC[C@@H](NS(=O)(=O)c2ccc(NC(C)=O)cc2)C1`, for which the inhibition is -18.3% (inactive).
With `CCS(=O)(=O)N1CCC(C(=O)N2CCN(c3ccccc3)CC2)CC1`, the inhibition is 0.7% (inactive).
As for `CC1CCCN(Cc2nc3c(c(=O)n(C)c(=O)n3C)n2CC(=O)c2ccccc2)C1` (stereo not given), the inhibition is -26.7% (inactive).
Consider `O=C(CSc1nnc2ccccn12)c1ccccc1`, for which the inhibition is -55.3% (inactive).
To `O=C(NCc1cn2ccsc2n1)Nc1ccc(Cl)cc1` belongs 1.7% (inactive).
With `CCC(=O)Oc1cccc(C(=O)Nc2ccc(-c3nnc(-c4ccco4)o3)cc2)c1`, the inhibition was -79.8% (inactive).
As for `O=C(NCc1ccco1)c1cc2sccc2n1Cc1ccc(F)cc1`, the inhibition is 11% (inactive).
To `O=C(CS(=O)(=O)c1cn(Cc2cccc(F)c2)c2ccccc12)N1CCCCC1` belongs -5.4% (inactive); to `Cc1cccc(-c2noc(-c3ccc(F)cc3)n2)c1`, -77.6% (inactive).
As for `CC[C@]1(O)CC2CN(CCc3c([nH]c4ccccc34)[C@@](C(=O)OC)(c3cc4c(cc3OC)N(C=O)[C@H]3[C@@](O)(C(=O)OC)[C@H](OC(C)=O)[C@]5(CC)C=CCN6CC[C@]43[C@@H]65)C2)C1` (stereo not given in full), the inhibition was 73.8% (active).
As to `COc1ccc(C2=NOC(C(=O)NCc3ccco3)C2)cc1OC` (stereo not given), the inhibition is -23.3% (inactive).
For `CCOC(=O)CCC(=O)OCC(=O)NC(C)C1CC2CCC1C2` (stereo not given), the inhibition was 0.5% (inactive).
To `CCOC(=O)c1sc(N(Cc2ccccc2)C(=O)CN2C(=O)CN(C)C2=O)nc1C` belongs 3.4% (inactive).
Consider `CCCC(=O)C1=C(N(C)c2ccccc2)CC(C)(C)C(C(=O)OC)C1=O` (stereo not given), for which the inhibition was -2.3% (inactive).
As to `CC1CCCCN1S(=O)(=O)c1ccc(C(=O)Nc2nnc(-c3cccs3)o2)cc1` (stereo not given), the inhibition was 49.4% (active).
For the molecule `CCOc1cc(S(=O)(=O)NC2CC(C)(C)NC(C)(C)C2)ccc1F`, the inhibition was -4.6% (inactive).
Consider `O=C(O)C1CCCN(S(=O)(=O)c2cccc3cccnc23)C1` (stereo not given), for which the inhibition is -5.7% (inactive).
To `CCN(CC)c1ccc(C(=O)OCC(=O)c2ccco2)cc1` belongs -53.6% (inactive).
`CC(=O)OC(C(=O)NCCc1ccccc1)c1cccnc1` (stereo not given): the inhibition was 4.1% (inactive).
As for `O=C(Nc1ccccc1C(F)(F)F)c1cc(-c2ccc(O)cc2)on1`, the inhibition is -64.4% (inactive).
The value for `Fc1ccc2[nH]c3c(N4CCSCC4)ncnc3c2c1` was 58.1% (active); that for `O=C(c1cccc(C(=O)N2CCN(c3ccc(F)cc3)CC2)c1)N1CCN(c2ccc(F)cc2)CC1` was 6.4% (inactive); that for `CCc1ccc2oc(-c3ccc(N)cc3)nc2c1` was 50.8% (active).
Take `C=CCN(c1ccc(C(N)=O)cc1)S(C)(=O)=O`: the inhibition was -14.5% (inactive).
Consider `CCOC(=O)CNC(=O)CSc1nnc(-c2cccc(OC)c2)n1CC`, for which the inhibition is 12.5% (inactive).
As for `CCOC(=O)N1CCC(Nc2c(NCCN3CCN(c4cccc(Cl)c4)CC3)c(=O)c2=O)CC1`, the inhibition is -1.7% (inactive).
To `CCCCCCOC(=O)NCC(O)c1ccccc1` (stereo not given) belongs -52.5% (inactive); to `Cc1ccc(Cc2nc(-c3cccc(C)c3)no2)cc1`, -53.9% (inactive); to `CCOC(=O)c1c(C(C#N)C#N)cc(C)nc1C`, -2.3% (inactive).
Turning to `CCC(C(=O)NC1CCCC1)N(C(=O)c1snc(C(N)=O)c1N)c1ccc2c(c1)OCCO2` (stereo not given), the inhibition is -2.2% (inactive).
For `Cc1cc(/C=N/n2cnnc2)c(C)n1-c1ccc2ncccc2c1`, the inhibition is 2.6% (inactive).
Turning to `O=S(=O)(c1cccs1)N1CCc2ccccc2C1`, the inhibition is 12.2% (inactive).
In the case of `CC(=O)c1c(N2CCOCC2)nc(=S)n(Cc2ccccc2)c1C`, the inhibition is 4.9% (inactive).
For `O=C(NCCc1ccc(Cl)cc1)C1CC(=O)N(C2CCCCC2)C1` (stereo not given), the inhibition was -13.3% (inactive).
In the case of `COc1cccc(OC)c1C(=O)Nc1nnc(C(C)C)s1`, the inhibition is 5.1% (inactive).
`O=C(C1CCN(S(=O)(=O)c2cnc[nH]2)CC1)N1CCN(Cc2ccc3c(c2)OCO3)CC1`: the inhibition was 6.1% (inactive).
